Data on five compounds can be found in PubChem BioAssay (NCATS).

SMILES strings stand for the structures. Unmarked numbers belong to inactive results. Inconclusive results are not listed. Activity calls are given as the source filed them. Unless noted, the call rests on the fitted dose curve; in most records, active means well fitted curve in either direction with a large enough effect (not every such curve was filed as active); inconclusive means small, poorly fitted or top-dose-only effect, or another doubt; inactive means flat fitted curve, though single readings scatter. Where only a bound is given, the exact number is not on record here.

Assay [1] has as its target Lysosomal acid glucosylceramidase (Homo sapiens) (UniProt P04062). The assay is described as follows: Glucocerebrosidase-p2 (AID 348; in the data active means potency below about 10 µM; further: potency means the concentration at half of the fitted maximal effect). Particulars: purified GBA, blue fluorogenic substrate, 40 min. The gist of the method:
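Compounds titrated from 0.6 nM upwards against 0.2 nM enzyme in pH 5.9 citric acid/KH2PO4, taurocholate, tween-20; blue fluorogenic substrate 80 uM, 40 min room temperature, stopped and read Ex 365/Em 440 for AC50.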

The nature of assay [2]: AP1 Signaling Pathway (AID 357).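 Further: ME-180 reporter cells stimulated with EGF at its EC50 level; on the % scale 0 is the no-effect control and ±100 the full control effect.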 Particulars: ME-180 AP-1-bla reporter, EGF-induced, beta-lactamase ratio, 5 h; at 7.69 µM (top of the series) unless noted. In outline: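 In this screen, ME-180 cells in Opti-MEM with 0.5% dialyzed FBS received EC50 EGF and compound titrations for 5 h. AP-1 reporter beta-lactamase was detected via CCF4 ratio, giving AC50 for positive and negative modulators.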

Assay [3] has as its target Cytochrome P450 1A2 (Homo sapiens) (UniProt P05177). The assay is described as follows: p450-cyp1a2 (AID 410; calls by dose curve; further: potency means the concentration at half of the fitted maximal effect;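 on activity change, negative = inhibition: -100% = full effect of reference inhibitor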). Particulars: recombinant CYP1A2, luciferin-ME demethylation, luminescence; series mostly up to 11.4 µM. The gist of the method: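 20nM CYP1A2 with 100uM Luciferin-ME (at Km) in 100mM KPO4; compound preincubated 10 min, NADPH regeneration added, 60 min at room temperature. Luciferin quantified by luminescence after detection reagent; normalized to 57 uM furafylline.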

Assay [4] can be described thus: Stat Signaling Pathway (AID 446).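 Further: ME-180 cervical cancer cells given 40 pM IL-6 alongside compound; SIE-controlled beta-lactamase reporter measured as 460/530 nm FRET emission ratio; on the % scale 0 is the no-effect control and ±100 the full control effect.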 As to conditions: ME-180 SIE beta-lactamase reporter, IL-6 stimulated, 5 h; at 7.69 µM (top of the series) unless noted. The gist of the method:
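ME-180 SIE-bla cells; overnight plating; cpd + IL-6 40 pM, 5 h, 37 C; LiveBLAzer 2.5 h RT; 460/530 nm emission ratio. Normalized to 300 pM IL-6 and 125 nM JAK inhibitor controls.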

The target of assay [5] is Glucocorticoid receptor (Homo sapiens) (UniProt P04150). The assay is described as follows: GR-GFP Redistribution (AID 450;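 active means compounds whose dose series gives a full or clear partial fitted curve of increased nuclear translocation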; further: potency means the concentration at half of the fitted maximal effect). Particulars: U2OS GR-GFP nuclear translocation, laser cytometry, 2 h.
Glucocorticoid receptor (Homo sapiens), sequence (P04150 whole entry, looked up, the tested form may be a part): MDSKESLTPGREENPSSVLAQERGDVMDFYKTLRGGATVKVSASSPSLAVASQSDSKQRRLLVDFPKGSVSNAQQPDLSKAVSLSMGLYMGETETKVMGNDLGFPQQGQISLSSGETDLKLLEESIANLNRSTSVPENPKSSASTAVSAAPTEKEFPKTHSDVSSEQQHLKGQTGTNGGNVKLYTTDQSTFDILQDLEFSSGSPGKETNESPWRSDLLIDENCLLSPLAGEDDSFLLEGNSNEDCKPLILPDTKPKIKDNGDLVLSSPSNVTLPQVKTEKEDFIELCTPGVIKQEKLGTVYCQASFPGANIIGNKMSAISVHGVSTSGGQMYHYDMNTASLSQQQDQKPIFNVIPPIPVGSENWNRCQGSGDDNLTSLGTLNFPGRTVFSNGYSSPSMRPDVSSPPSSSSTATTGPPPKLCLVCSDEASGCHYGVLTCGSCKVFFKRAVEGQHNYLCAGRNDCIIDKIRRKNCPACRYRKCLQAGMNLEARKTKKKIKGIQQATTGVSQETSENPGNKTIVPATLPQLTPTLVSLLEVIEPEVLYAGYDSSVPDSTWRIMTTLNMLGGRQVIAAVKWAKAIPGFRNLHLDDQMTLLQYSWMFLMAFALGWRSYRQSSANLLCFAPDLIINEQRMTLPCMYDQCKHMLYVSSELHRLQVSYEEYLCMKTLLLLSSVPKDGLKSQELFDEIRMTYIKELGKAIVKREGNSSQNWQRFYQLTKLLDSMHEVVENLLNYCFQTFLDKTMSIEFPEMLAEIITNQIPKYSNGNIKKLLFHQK
Assay [6] deals with Mitogen-activated protein kinase 10 (Mus musculus) (UniProt Q61831). The assay is described as follows: JNK3 AlphaScreen Assay (AID 530).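 Further: kinase came from lysate of stimulated human HepG2 cells; signal reports phosphorylation of biotinylated GST-cJun 1-79 at Ser73 with 10 µM ATP; on the % scale 0 is the no-effect control and ±100 the full control effect.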 Particulars: JNK3 lysate, c-Jun phosphorylation; series mostly up to 11.4 µM. In outline:
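Inhibitors reduce antibody binding to phosphorylated biotin-cJun, lowering AlphaScreen luminescence. Lysates from HepG2 cells pre-activated by IL-1beta plus TNF-alpha supplied JNK3; compounds were titrated.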
(Bead proximity is the source of the signal in Alpha formats.)

The target in assay [7] is 3',5'-cyclic-AMP phosphodiesterase 4B (Homo sapiens) (UniProt Q07343). The assay is described as follows: qHTS Assay for Inhibitors of PDE-IV (AID 607; active means well fitted activation curve with a large enough effect in the main read-out, with a control signal flat, not every such curve was filed as active; further: % of control where 0% means no effect). Particulars: HEK293 ACTOne CNG channel cells, membrane potential fluorescence; series mostly up to 22.9 µM. In outline:
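ACTOne HEK293 cells carry a modified cAMP-gated CNG channel and express endogenous PDE4; plated 1000 cells/well, compounds up to 22.9 uM final. Membrane-potential dye fluorescence (ex 535/em 590) was read; parental cells received 10 uM forskolin + 100 uM RO 20-1724.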

The target of assay [8] is Cytochrome P450 3A4 (Homo sapiens) (UniProt P08684). The assay is described as follows: qHTS Assay for Activators of Cytochrome P450 3A4 (AID 885; active means well fitted curve in the direction sought with a large enough effect; an effect the other way counts as inactive or inconclusive; further: nearly all actives have a fitted effect of over 65% in size). Particulars: recombinant CYP3A4, Luciferin-PPXE luminescence, 60 min; series mostly up to 11.4 µM. In outline:
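20nM CYP3A4 + 25uM Luciferin-PPXE (=KM), 200mM KPO4; cpd 10 min RT; NADPH regen, 60 min RT; stop w/ detection buffer, 20 min; luminescence. Normalized to 57 uM ketoconazole.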

Assay [9] has as its target Cytochrome P450 2C19 (Homo sapiens) (UniProt P33261). The assay is described as follows: qHTS Assay for Inhibitors and Substrates of Cytochrome P450 2C19 (AID 899; active means well fitted curve in the direction sought with a large enough effect; an effect the other way counts as inactive or inconclusive; further: potency means the concentration at half of the fitted maximal effect; nearly all actives have a fitted effect of over 60% in size). As to conditions: recombinant CYP2C19, luciferin-H EGE luminescence; series mostly up to 11.4 µM. In outline: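 NADPH-dependent conversion of Luciferin-H EGE (10uM, at KM) by 5nM enzyme in 50mM KPO4, 60 min at 37C following 10 min compound preincubation. Stopped with luciferin detection buffer; luminescence read after 20 min.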
(In general: qHTS replaces the single test concentration by a dilution series.)

Assay [10] deals with Glucocorticoid receptor (Homo sapiens) (UniProt P04150). The assay is described as follows: GR-EFC Redistribution (AID 451; calls by dose curve; further: potency means the concentration at half of the fitted maximal effect). As to conditions: CHO-K1 GR-EFC translocation, beta-gal luminescence, 2 h. The gist of the method: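 CHO-K1 cells stably expressing nuclear-localized β-gal enzyme acceptor and GR fused C-terminally to the enzyme donor fragment; ligand-driven nuclear translocation restores β-gal by complementation. Compounds titrated up to 46 uM final, 2 h at 37 °C; luminescence read.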

Assay [11] concerns the target Cytochrome P450 2C9 (Homo sapiens) (UniProt P11712). The assay is described as follows: qHTS Assay for Inhibitors and Substrates of Cytochrome P450 2C9 (AID 883; active means well fitted curve in the direction sought with a large enough effect; an effect the other way counts as inactive or inconclusive; further: potency means the concentration at half of the fitted maximal effect; nearly all actives have a fitted effect of over 60% in size). As to conditions: recombinant CYP2C9, luciferin-H luminescence, 60 min; series mostly up to 11.4 µM. The gist of the method: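 A luminogenic readout tracked human CYP2C9 (10nM) converting deoxyluciferin (100uM, at KM) in 25mM KPO4 during 60 min at 37C with regenerated NADPH. Values normalized to 57uM sulphaphenazole as complete inhibition.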

Assay [12] deals with Cytochrome P450 2D6 (Homo sapiens) (UniProt P10635). The assay is described as follows: qHTS Assay for Inhibitors and Substrates of Cytochrome P450 2D6 (AID 891; active means well fitted curve in the direction sought with a large enough effect; an effect the other way counts as inactive or inconclusive; further: potency means the concentration at half of the fitted maximal effect; nearly all actives have a fitted effect of over 60% in size). As to conditions: recombinant CYP2D6, luciferin-ME EGE luminescence; series mostly up to 11.4 µM. The gist of the method: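 Human CYP2D6 (5 nM) with 30 uM Luciferin-ME EGE (at Km) in 100 mM KPO4, compound preincubated 10 min, then NADPH regeneration system for 60 min at room temperature. Luciferin read by luminescence; normalized to 1.43 uM quinidine.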
Cytochrome P450 2D6 (Homo sapiens), sequence (P10635 whole entry, looked up): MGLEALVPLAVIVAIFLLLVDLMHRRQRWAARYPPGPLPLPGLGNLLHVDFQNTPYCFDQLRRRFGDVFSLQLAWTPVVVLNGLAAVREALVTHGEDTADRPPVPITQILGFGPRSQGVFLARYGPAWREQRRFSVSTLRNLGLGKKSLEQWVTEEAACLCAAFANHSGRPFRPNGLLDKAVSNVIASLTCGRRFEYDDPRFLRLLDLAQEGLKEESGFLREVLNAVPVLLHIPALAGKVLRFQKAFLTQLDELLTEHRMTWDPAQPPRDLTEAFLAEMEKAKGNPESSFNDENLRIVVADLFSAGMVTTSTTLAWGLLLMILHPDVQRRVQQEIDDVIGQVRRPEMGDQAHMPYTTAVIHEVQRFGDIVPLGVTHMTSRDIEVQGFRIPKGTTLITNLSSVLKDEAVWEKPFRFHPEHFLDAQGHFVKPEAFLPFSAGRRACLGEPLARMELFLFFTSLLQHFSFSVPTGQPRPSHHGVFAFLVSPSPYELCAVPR

Assay [13] in a line: qHTS Assay for Identification of Small Molecule Agonists for Hypoxia Response Element Signaling Pathway (AID 914; active means well fitted activation curve with a large enough effect in the signal ratio, with a control signal flat, not every such curve was filed as active; the % refers to the signal ratio; further: potency means the concentration at half of the fitted maximal effect). As to conditions: ME-180 (cervical carcinoma) HRE-bla reporter, beta-lactamase ratio, CoCl2, 17 h; activation: stronger effect = higher value. The gist of the method:
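HRE-bla ME-180 cells with beta-lactamase reporter under hypoxia response element, compounds with EC50 CoCl2 for 17 hours at 37 C. CCF4 substrate, 460nm/530nm emission ratio gave %Activity; AC50 from titration series.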

Cytochrome P450 1A2 (Homo sapiens), sequence (P05177 whole entry, looked up): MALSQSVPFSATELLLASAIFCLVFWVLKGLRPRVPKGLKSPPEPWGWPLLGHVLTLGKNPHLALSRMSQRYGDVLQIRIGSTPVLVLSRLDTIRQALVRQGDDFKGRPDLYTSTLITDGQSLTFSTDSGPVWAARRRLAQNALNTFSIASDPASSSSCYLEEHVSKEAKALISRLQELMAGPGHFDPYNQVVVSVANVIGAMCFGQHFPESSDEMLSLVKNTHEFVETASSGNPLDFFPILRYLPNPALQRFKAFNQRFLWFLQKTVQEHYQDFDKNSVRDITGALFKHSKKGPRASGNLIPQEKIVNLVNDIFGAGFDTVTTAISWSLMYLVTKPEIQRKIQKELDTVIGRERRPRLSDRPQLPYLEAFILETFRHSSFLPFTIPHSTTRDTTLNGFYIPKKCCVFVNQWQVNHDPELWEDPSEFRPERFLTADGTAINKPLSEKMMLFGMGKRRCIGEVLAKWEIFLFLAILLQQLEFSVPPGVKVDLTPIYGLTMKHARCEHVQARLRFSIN
Lysosomal acid glucosylceramidase (Homo sapiens), sequence (P04062 whole entry, looked up): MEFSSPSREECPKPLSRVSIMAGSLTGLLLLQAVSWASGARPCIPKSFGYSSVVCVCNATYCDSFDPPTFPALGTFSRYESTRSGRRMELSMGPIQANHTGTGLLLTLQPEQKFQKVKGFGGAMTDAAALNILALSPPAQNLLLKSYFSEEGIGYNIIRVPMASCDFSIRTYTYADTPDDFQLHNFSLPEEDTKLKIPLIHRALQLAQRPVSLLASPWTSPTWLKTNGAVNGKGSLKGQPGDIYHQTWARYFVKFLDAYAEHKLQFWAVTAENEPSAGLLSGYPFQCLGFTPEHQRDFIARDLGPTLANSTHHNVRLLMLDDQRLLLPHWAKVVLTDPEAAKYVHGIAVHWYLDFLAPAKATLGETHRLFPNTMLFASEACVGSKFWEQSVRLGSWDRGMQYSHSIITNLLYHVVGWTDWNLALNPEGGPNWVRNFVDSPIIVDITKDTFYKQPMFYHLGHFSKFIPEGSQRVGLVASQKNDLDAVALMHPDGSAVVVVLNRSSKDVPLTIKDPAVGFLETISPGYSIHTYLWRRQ
3',5'-cyclic-AMP phosphodiesterase 4B (Homo sapiens), sequence (Q07343 whole entry, looked up): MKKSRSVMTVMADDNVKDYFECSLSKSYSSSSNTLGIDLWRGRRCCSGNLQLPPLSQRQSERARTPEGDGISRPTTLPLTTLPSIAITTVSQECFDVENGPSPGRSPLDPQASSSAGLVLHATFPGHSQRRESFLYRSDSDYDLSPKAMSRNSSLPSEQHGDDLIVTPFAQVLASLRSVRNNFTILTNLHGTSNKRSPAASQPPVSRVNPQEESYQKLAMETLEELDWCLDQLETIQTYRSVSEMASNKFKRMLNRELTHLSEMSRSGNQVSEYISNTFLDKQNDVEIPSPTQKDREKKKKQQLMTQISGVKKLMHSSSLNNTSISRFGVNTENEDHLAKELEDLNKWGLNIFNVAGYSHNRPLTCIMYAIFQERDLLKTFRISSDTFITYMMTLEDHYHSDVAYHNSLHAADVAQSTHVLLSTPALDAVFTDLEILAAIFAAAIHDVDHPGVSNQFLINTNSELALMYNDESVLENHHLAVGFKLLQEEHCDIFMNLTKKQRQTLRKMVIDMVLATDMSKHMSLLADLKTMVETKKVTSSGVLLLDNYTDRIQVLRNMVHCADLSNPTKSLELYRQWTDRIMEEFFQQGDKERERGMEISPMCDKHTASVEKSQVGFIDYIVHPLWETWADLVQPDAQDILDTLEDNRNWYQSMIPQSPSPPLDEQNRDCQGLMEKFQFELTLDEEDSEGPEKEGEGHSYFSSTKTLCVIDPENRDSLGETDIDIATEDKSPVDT
Cytochrome P450 2C19 (Homo sapiens), sequence (P33261 whole entry, looked up): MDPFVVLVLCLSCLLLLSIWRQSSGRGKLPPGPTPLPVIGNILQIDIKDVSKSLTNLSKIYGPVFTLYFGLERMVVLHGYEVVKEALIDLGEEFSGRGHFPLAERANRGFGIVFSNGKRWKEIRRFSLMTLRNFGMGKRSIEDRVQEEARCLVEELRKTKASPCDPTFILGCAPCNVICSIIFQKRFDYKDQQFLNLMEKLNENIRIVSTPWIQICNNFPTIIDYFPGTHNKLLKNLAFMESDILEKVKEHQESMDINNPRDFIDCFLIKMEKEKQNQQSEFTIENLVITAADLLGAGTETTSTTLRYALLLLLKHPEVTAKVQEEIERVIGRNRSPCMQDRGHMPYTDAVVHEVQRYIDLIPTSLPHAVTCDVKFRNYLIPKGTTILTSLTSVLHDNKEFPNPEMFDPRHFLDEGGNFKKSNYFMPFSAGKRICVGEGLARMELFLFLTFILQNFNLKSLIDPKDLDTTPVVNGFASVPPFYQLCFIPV
Cytochrome P450 2C9 (Homo sapiens), sequence (P11712 whole entry, looked up): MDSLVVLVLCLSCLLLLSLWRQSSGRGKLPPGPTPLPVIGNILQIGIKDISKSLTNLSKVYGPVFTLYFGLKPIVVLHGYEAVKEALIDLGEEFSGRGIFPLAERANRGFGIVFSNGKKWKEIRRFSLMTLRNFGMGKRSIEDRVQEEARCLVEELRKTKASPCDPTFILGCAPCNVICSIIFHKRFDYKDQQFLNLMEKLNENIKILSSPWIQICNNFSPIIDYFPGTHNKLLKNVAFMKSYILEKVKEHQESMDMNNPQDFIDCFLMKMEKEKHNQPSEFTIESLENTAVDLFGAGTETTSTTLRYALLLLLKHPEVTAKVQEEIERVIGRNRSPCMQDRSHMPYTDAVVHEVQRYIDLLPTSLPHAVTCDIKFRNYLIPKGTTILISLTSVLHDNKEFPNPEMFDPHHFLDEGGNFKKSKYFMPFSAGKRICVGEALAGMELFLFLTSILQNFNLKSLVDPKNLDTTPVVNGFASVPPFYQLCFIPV
Cytochrome P450 3A4 (Homo sapiens), sequence (P08684 whole entry, looked up): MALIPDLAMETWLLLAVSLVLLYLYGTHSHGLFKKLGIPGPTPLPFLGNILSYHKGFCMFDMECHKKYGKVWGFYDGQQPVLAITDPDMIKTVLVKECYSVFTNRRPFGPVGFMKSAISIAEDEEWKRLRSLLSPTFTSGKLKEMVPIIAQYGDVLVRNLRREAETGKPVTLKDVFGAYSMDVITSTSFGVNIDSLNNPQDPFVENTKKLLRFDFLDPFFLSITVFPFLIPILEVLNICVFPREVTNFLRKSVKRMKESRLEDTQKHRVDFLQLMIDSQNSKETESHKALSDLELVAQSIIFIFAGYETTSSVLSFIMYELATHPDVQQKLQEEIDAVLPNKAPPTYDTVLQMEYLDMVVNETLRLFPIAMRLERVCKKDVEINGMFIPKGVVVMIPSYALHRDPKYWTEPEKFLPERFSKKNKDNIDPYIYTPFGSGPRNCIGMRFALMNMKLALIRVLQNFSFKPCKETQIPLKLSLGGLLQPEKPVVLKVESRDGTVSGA

As to `c1ccc2sc(SCSc3nc4ccccc4s3)nc2c1`, the Potency in assay [1] is > 11.4 µM; in [3] it was 3.98 µM (active); in [5] it was > 46 µM; in assay [9], 1.26 µM (active). Further, the activity change, negative = inhibition in assay [2] is -1.38%. In addition, the activity, negative = inhibition in assay [4] is 2.46%. For the same compound, the Potency entry in [6], in assay [7] and in assay [8] was “inactive” in each case.
As for `COc1ccc(C(=O)CCN(C)C)c2ccccc12`, the Potency in assay [1] is > 11.4 µM; in assay [3] it was 1.58 µM (active); in [5], > 46 µM; in assay [10], > 9.22 µM; in [11], 3.98 µM (active). The activity change, negative = inhibition in [2] was -15.5%. For the same compound, the Potency result in [6], in assay [7] and in assay [8] was “inactive” throughout.
Consider `OC1CC2CC[C@H](C1)N2CCCN1c2ccccc2Sc2ccc(Cl)cc21` (stereo partly specified), for which the Potency in [1] is > 11.4 µM; in assay [5] it was > 46 µM; in [10] it was > 9.22 µM; in [12], 0.0631 µM (active). Moreover, the activity change, negative = inhibition in assay [2] is 18.1%. Besides, the Potency entry in [3], in assay [6] and in [7] was “inactive” throughout.
Turning to `O=c1c(-c2cccs2)nc2cnc(Oc3ccccc3)nc2n1C1CC1`, the Potency was > 11.4 µM in assay [1]; 2.51 µM (active) in [3]; > 9.22 µM in assay [5]; > 46 µM in [10]; 3.16 µM (active) in [11]; 3.16 µM (active) in assay [13]. Moreover, in assay [2], the activity change, negative = inhibition was -6.67%. The Potency entry in assay [7] was “inactive”.
As for `COc1cc(O)c2c(O)c3c(c4c2c1[C@@]1(C4)C(C)=CCCC1(C)C)[C@H](O)[C@@]1(O)CC(=O)C(C(N)=O)=C(O)[C@]1(O)C3=O`, the Potency in assay [1] was > 11.4 µM; in assay [3], 3.16 µM (active); in assay [10], > 9.22 µM; in assay [9], 2.51 µM (active). Besides, in assay [2], the activity change, negative = inhibition was -27.8%. For the same compound, the Potency result in assay [6] and in [7] was “inactive” throughout.
